Results on 28 molecules are retold here after PubChem BioAssay AID485313 (National Center for Advancing Translational Sciences (NCATS), 2010).

Molecules are shown by their SMILES. The whole screen tested about 320,000 compounds, of which about 7,600 (2.4%) were called active. A call without a number means that no potency is given here. Inconclusive results (about 3%) are left out. Only a selection was taken, and actives are over-represented in it overall. Values without a mark were called inactive. Calls come from the whole dose curve; as a rule, active = well fitted activation curve with a large enough effect; inconclusive = small, poorly fitted or top-dose-only effect; inactive = no such curve, though single readings can be large or run the other way.
Potency is the fitted concentration of half-maximal effect.

The assay can be described thus: qHTS Assay for NPC1 Promoter Activators.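 For activation: reporter is driven by a mutant NPC1 promoter.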 Note: nearly all actives have a fitted effect of over 60% in size. The conditions noted are these: Huh7 NPC1 promoter luciferase reporter, 24 h; series mostly up to 9.22 µM. An outline of the steps: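 Quantitative HTS used a cell-based reporter: Huh7 cells stably bearing the NPC1 promoter upstream of luciferase were treated with compounds for 24 h, and promoter activation was read as luminescence.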
Regarding `CCCN(CC(=O)Nc1ccccc1C)C(=O)c1ccc2[nH]c3c(c2c1)CC(C)CC3` (stereo not drawn), the Potency result was “inactive”. Same read-out and setting: next, `O=C(c1ccc(Br)o1)N(c1ccccn1)C1CCCCC1`: “inactive”.

`COc1ccc2[nH]c(C(=O)Nc3ccccc3Cl)cc2c1`: the Potency result is “inactive”. As for `CCn1nc(C(=O)Nc2ccc(N3CCOCC3)cc2)c2ccccc2c1=O`, the Potency entry was “inactive”. As to `Cc1cc(C)c(C#N)c(SCC(=O)N(CC(C)C)C2CCS(=O)(=O)C2)n1` (stereo not drawn), the Potency entry was “inactive”.

On to `CSc1nc2ccc(NC(=O)c3c(F)cccc3F)cc2s1`, for which the Potency is 2510 nM (active). Regarding `CCOc1ccc(-c2nnc(-c3ccco3)o2)cc1`, the Potency is 631 nM (active). As to `CN(CC(=O)NCc1ccc2c(c1)OCO2)CC(=O)Nc1ccc(F)c(F)c1F`, the Potency result is “inactive”. The same measure, in the same setting: the same measure for `Cc1ccccc1Nc1nc(N)nc(CSc2ccccc2)n1`: 1260 nM (active); for `COc1ccc(NC(=S)N2CCCC(CO)C2)c(OC)c1` (stereo not drawn): “inactive”. For `COc1ccc(C2(C)ON(c3ccccc3C(F)(F)F)C2=O)cc1` (stereo not drawn), the Potency result was “inactive”. Same read-out and setting: next, `Cc1ccc(C(=O)NNc2ncnc3ccccc23)cc1`: 3160 nM (active). The same measure, in the same setting: the same measure for `CC(C)Nc1nnc(SCC(=O)c2c[nH]c3ccccc23)s1`: “inactive”. Turning to `O=C(c1ccncc1)N1CCN(c2ccc3ccccc3n2)CC1`, the Potency result was “inactive”.

Turning to `O=C(NCC1CCCO1)c1cc2c(s1)CCCC2` (stereo not drawn), the activation is 12.7% [at 1.84 µM]. Regarding `COc1ccc(/C=N/Nc2ccccc2C(=O)O)cc1`, the Potency was 89.1 nM (active). On to `Cc1ccc(NS(=O)(=O)c2ccc(F)cc2)nc1`, for which the Potency entry was “inactive”. The same measure, in the same setting: next, `CCOc1ccc(N2C(=O)CSC2=NC#N)cc1`: “inactive”. Consider `COc1ccc(C(=O)OC(C)C(=O)NC2CCCC2)cc1S(=O)(=O)N1CCOCC1` (stereo not drawn), for which the Potency entry is “inactive”. Turning to `C=CCn1c(SCC(=O)NC(=O)Cc2ccccc2)nc2ccccc2c1=O`, the Potency entry was “inactive”. Still for that read-out and setting: the same measure for `Cc1ccccc1NC(=O)Cc1nc(COC(=O)c2ccc(C(F)(F)F)cc2)cs1`: “inactive”. On to `COc1ccc(S(=O)(=O)N2CCOCC2)cc1NC(=O)Cc1c(F)cccc1Cl`, for which the Potency result was “inactive”. Turning to `Cc1cc(Cl)c2oc(C(=O)N(C)C(C)c3ccccn3)c(C)c2c1` (stereo not drawn), the Potency entry was “inactive”. For `CC(C)(Oc1ccc(Cl)cc1)C(=O)OCC(=O)NCCc1ccc(S(N)(=O)=O)cc1`, the Potency result is “inactive”. On to `CC(=O)c1ccc(OCCCC(=O)Nc2ccc(C)c(S(=O)(=O)N3CCOCC3)c2)cc1`, for which the Potency result was “inactive”. Same read-out and setting: the same measure for `COc1cccc(C(=O)Nc2ccc(N3CCN(C(=O)c4ccco4)CC3)cc2)c1`: “inactive”; for `COc1ccc(C(=O)N/N=c2\oc3ccccc3cc2C(N)=O)cc1`: “inactive”.

As to `COc1cc(OC)cc(-c2c(-c3cccs3)c3cc(-c4ccc(OC)nc4)ccc3n2C)c1`, the Potency result was “inactive”.
